Data taken from the supplement of paper PMC6763611.

Each compound was assayed on Plasmodium falciparum NF54 (assay: growth inhibition relative to untreated control; higher = more inhibition). Details: 5 µM; MM + chorismate end-products (CM screening medium); 72 h.
In short: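 Growth inhibition was measured by SYBR Green fluorescence, normalised to untreated wells and corrected for background from uninfected erythrocytes. The parasites were P. falciparum NF54 ring stages (1% hematocrit, 1% parasitemia) exposed to single 5 μM or 1 μM doses of test compounds for 72 h at 37 °C, in either minimal RPMI or minimal RPMI containing 2.2 μM folate, 7.3 μM pABA, 7.3 μM pHBA, 111 μM tyrosine, 90 μM phenylalanine and tryptophan.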
Compound `O=C(Nc1nnc(-c2ccc(Cl)s2)o1)c1ccc(Cl)s1` has a growth inhibition of under 0%. `Cc1ccc(S(=O)(=O)N2CCN(C(=O)c3cc(-c4ccccc4)n[nH]3)CC2)cc1` gave a growth inhibition of 82.9%. `COc1ccc(-c2cnc3ccc(N4CCCC4)nn23)cc1OC` gave a growth inhibition of 96.8%. `CCC(Sc1nc2ccccc2o1)C(=O)Nc1nnc(C)s1` (stereo not drawn) gave a growth inhibition of under 0%. Work on `CCOc1ccc(OCC(=O)Nc2cc(C)cc(C)c2)cc1` yielded a growth inhibition of 32.1%. Compound `COC(=O)c1c(NC(=O)c2cc3ccccc3oc2=O)sc2c1CCN(Cc1ccccc1)C2` has a growth inhibition of 5.7%. `CC1COC2(CCN(c3nc(=O)c4cc(C(F)(F)F)cc([N+](=O)[O-])c4s3)CC2)O1` (stereo not drawn) gave a growth inhibition of 14.7%. In the case of `COc1ccc(-c2cnc3cnc(-c4cccc(OC(C)C)c4)cn23)cc1`, the growth inhibition is reported as under 0%. Work on `COc1cc(CN2CCC3(C=Cc4ccccc43)CC2)cc2c1OCO2` yielded a growth inhibition of under 0%. `O=C(Nc1ccc(N2CCNCC2)nc1)c1oc(-c2ccccc2)nc1C(F)(F)F` gave a growth inhibition of 96.6%. Work on `CN1CCN(S(=O)(=O)c2ccc(-c3ccc4c(Nc5ncc(Cl)cn5)ccnc4c3)cc2)CC1` yielded a growth inhibition of 99%. For `O=C(COc1cccc(F)c1)Nc1nc(-c2ccccn2)cs1`, the growth inhibition was under 0%. For `O=C(C1CCN(c2nnc(-n3cccc3)s2)CC1)N1CCC(Cc2ccccc2)CC1`, the growth inhibition was 48.7%. `COc1ccc(Cl)cc1NC(=O)CN(C)C(=O)c1cnn(-c2ccccc2)n1` showed a growth inhibition of 85%. In the case of `CC(C)(C)OC(=O)N1CCC(Cn2nc(-c3cnc4ccccc4c3)c3c(N)ncnc32)CC1`, the growth inhibition is reported as 64.1%. Work on `COc1ccc(Cn2cnc3c(-c4ccco4)nc(Cl)nc32)cc1` yielded a growth inhibition of 48.9%. Compound `Cc1ccc2nc(Cl)c(CNCc3cccs3)cc2c1` has a growth inhibition of under 0%. Work on `C[C@H]1COc2c(N3CCN(C)CC3)c(F)cc3c(=O)c(C(=O)O)cn1c23` yielded a growth inhibition of 5.29%. `O=C(NC1CCN(c2ccnc3ccccc23)C1)c1cccc(C(F)(F)F)c1` (stereo not drawn) gave a growth inhibition of 96.9%. `Cc1ccc2nc(C)c(-c3ccn(Cc4ccccc4)n3)n2c1` gave a growth inhibition of 36.8%. Work on `CS(=O)(=O)N1CCC(CCn2nc(Cc3cccc4ccccc34)c3c(N)ncnc32)CC1` yielded a growth inhibition of 41.3%. `CC(C)(C)n1nc(Cc2ccc(F)c(Cl)c2)c2c(N)ncnc21` gave a growth inhibition of 54.9%. Work on `CC(Oc1cccc(Cl)c1)C(=O)Nc1ccc2oc(-c3ccncc3)nc2c1` (stereo not drawn) yielded a growth inhibition of under 0%. In the case of `Clc1cccc(CO[C@H]2CCc3ccccc3[C@@H]2n2ccnn2)c1`, the growth inhibition is reported as under 0%. Compound `CCC(Sc1nc2ccccc2o1)C(=O)Nc1nccs1` (stereo not drawn) has a growth inhibition of 60%. `CC(C)(C)c1cc(C(=O)N2CCN(c3nccnc3C#N)CC2)n(Cc2ccccc2)n1` was tested, and the growth inhibition was 92.9%. Work on `COc1ccccc1OCCCCn1c(C2CC2)nc2ccccc21` yielded a growth inhibition of 74.9%. With `CNC(=O)c1cc(S(=O)(=O)N2CCN(c3ccccn3)CC2)cs1` the growth inhibition was 90.2%. In the case of `Cc1ccc(-c2nc(CN(Cc3ccccn3)C(C)C)cs2)o1`, the growth inhibition is reported as 81.7%. Compound `O=C(NCCN1CCCC1)c1cc(NCCN2CCOCC2)nc2ccc(Cl)cc12` has a growth inhibition of 92.2%. Work on `Cc1[nH]c2ccccc2c1C(c1cccs1)N1CCN(C)CC1` (stereo not drawn) yielded a growth inhibition of 9.09%. With `COC(=O)c1cccc2oc(-c3cccc(OC)c3NC(=O)c3cc(-c4ccccc4)on3)nc12` the growth inhibition was under 0%. Compound `COc1ccc(CCN2CCC(NCc3cccc(N(C)C)c3)CC2)cc1` has a growth inhibition of over 100%. For `Cc1ccccc1CN1CCC(O)(c2ccc(Cl)c(C(F)(F)F)c2)CC1`, the growth inhibition was 82.6%. `COc1cc(Br)cc2cc(C(=O)Nc3cccc(C(F)(F)F)c3)c(=O)oc12` showed a growth inhibition of 21.7%. `COc1ccc(-c2nnc3ccc(-c4cccc(C(C)C)c4)cn23)cc1OC` was tested, and the growth inhibition was 33.1%. For `CN1CCN(c2nccc3nc(-c4ccc(F)c(F)c4)[nH]c23)CC1`, the growth inhibition was over 100%. `Cc1ncc(-c2ccnc(Nc3ccc(S(C)(=O)=O)cc3)n2)n1C(C)C` was tested, and the growth inhibition was 42.1%.
